Assay results as given in PubChem BioAssay.
Activity calls are given as the source filed them.

Legend:
[1] = system: Plasmodium falciparum Sir2 (PF13_0152, Sir2A); experiment: Plasmodium falciparum Sir2A binding compounds – biochemical, small-molecule microarray, 635 nm fluorescence, primary screen (AID 1098); details: fluorescence 635 nm, higher = more signal;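 note: score merges spot fluorescence intensity with its signal-to-noise ratio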
[2] = probe aDKK1 binding to arrayed compounds – biochemical, biotinylated probe, 635/667 nm fluorescence, primary screen (AID 1099); details: small-molecule microarray, higher = more signal;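 note: score merges 667nm spot fluorescence with signal to noise across triplicate slides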
[3] = probe aCHRDL2 binding to arrayed compounds – biochemical, biotinylated probe, 635/667 nm fluorescence, primary screen (AID 1100); details: small-molecule microarray, higher = more signal
[4] = change in splice reporter luminescence, either direction, cell-based, HEK293, spliceosome inhibition project, primary screen (AID 1101); details: HEK293 splicing luciferase reporter, 24 h, higher = more signal, called active from +8 up or from −8 down;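 note: HEK293 cells carrying a splicing-competent luciferase reporter gene; test concentration not given here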
[5] = target: Fibroblast growth factor 10 (Homo sapiens) (UniProt O15520); experiment: compounds binding fibroblast growth factor 10 – biochemical, small-molecule microarray, 635 nm fluorescence, primary screen (AID 1102); details: FGF10 binding, fluorescence 635 nm, higher = more signal
[6] = system: glycogen synthase kinase-3 (GSK3A per assay name; protocol says GSK3B); experiment: compounds binding glycogen synthase kinase-3 – biochemical, small-molecule microarray, 635 nm fluorescence, GSK3A, primary screen (AID 1103); details: fluorescence 635 nm, higher = more signal; note: the record names both GSK3A and GSK3B
[7] = target: Epidermal growth factor receptor (Homo sapiens) (UniProt P00533); experiment: compounds binding epidermal growth factor receptor – biochemical, small-molecule microarray, 635 nm fluorescence, primary screen (AID 1104); details: EGFR binding, higher = more signal;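 note: score merges 667 nm emission intensity with spot signal to noise over triplicate slides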
[8] = target: Follistatin-related protein 3 (Homo sapiens) (UniProt O95633); experiment: compounds binding follistatin-related protein 3 – biochemical, small-molecule microarray, 635 nm fluorescence, primary screen (AID 1105); details: FSTL3 binding, higher = more signal;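 note: score merges emission near 667 nm and signal to noise per printed spot across three slides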
[9] = target: Dickkopf-related protein 1 (Homo sapiens) (UniProt O94907); experiment: small molecules binding DKK1 protein – biochemical, small-molecule microarray, 635 nm fluorescence scan, primary screen (AID 1106); details: higher = more signal;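 note: score merges emission near 667 nm with signal to noise over three replicate slides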
[10] = system: Inhibin beta A chain (activin A); experiment: small molecules binding activin A – biochemical, small-molecule microarray, 635 nm fluorescence scan, primary screen (AID 1107); details: INHBA, higher = more signal;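 note: mouse activin A protein probed at 4.33 µg/mL on printed slides; score merges bound-protein fluorescence near 667 nm with spot signal-to-noise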
[11] = system: Human papillomavirus type 1a protein E7 (residues 44-93); experiment: small molecules binding HPV E7 44-93 – biochemical, small-molecule microarray, residues 44-93, 635 nm fluorescence, primary screen (AID 1108); details: fluorescence 635 nm, higher = more signal;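 note: E7 fragment applied at 1 µg/mL in TBST for 1 h at 4 C; score combines spot fluorescence with its signal to noise ratio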
[12] = hepatitis C replication reporter changes, two-sided – Huh7 cells, luciferase reporter, HCV replication inhibitor project, primary screen (AID 1109); details: Huh7 HCV replicon luciferase reporter, 48 h; higher = more signal;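 note: huh7 hepatoma cells harbouring a luciferase neomycin HCV replicon reporter; luciferase luminescence as measure of HCV replicon replication; test concentration not given here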
[13] = target: Left-right determination factor 2 (Homo sapiens) (UniProt O00292); experiment: small molecules binding LEFTY2 protein – biochemical, small-molecule microarray, 635 nm fluorescence scan, primary screen (AID 1110); details: higher = more signal
[14] = target: Calmodulin-1 (Homo sapiens) (UniProt P0DP23); experiment: small molecules binding calmodulin-1 with EGTA – biochemical, small-molecule microarray, Cy5-labelled CALM1, profiling panel (AID 1111); details: Cy5-CALM1 binding fluorescence, higher = more signal;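 note: labelled calmodulin applied in Tris saline Tween buffer holding calcium plus EGTA and DTT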
[15] = target: Calmodulin-1 (Homo sapiens) (UniProt P0DP23); experiment: small molecules binding Ca-loaded calmodulin-1 – biochemical, small-molecule microarray, Cy5-labelled CALM1, plus calcium, artefact control for SMM control-protein annotation, profiling panel (AID 1112); details: Cy5-CALM1 binding fluorescence, higher = more signal;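 note: score merges spot fluorescence with signal to noise from triplicate slides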
[16] = probe aWnt5a binding to arrayed compounds – biochemical, biotinylated probe, 635/667 nm fluorescence, primary screen (AID 1113); details: small-molecule microarray, higher = more signal;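 note: score merges 667 nm fluorescence intensity with signal-to-noise per printed feature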
[17] = probe aShh binding to arrayed compounds – biochemical, biotinylated probe, 635/667 nm fluorescence, primary screen (AID 1114); details: small-molecule microarray, higher = more signal;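 note: probe is biotin-labelled aShh protein from a stem cell growth factor screen; measures binding of labelled protein to compounds printed on the slide; score merges feature fluorescence at 667 nm with signal-to-noise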
[18] = probe aNog binding to arrayed compounds – biochemical, biotinylated probe, 635/667 nm fluorescence, primary screen (AID 1115); details: small-molecule microarray, higher = more signal;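 note: probe is biotinylated aNog protein used at 0.15 µg/mL for 1 h at 4 C; z-score combines 667 nm fluorescence of each spot with its signal to noise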
[19] = target: Torsin-1A-interacting protein 1 (Homo sapiens) (UniProt Q5JTV8); experiment: compound microarray binding of lysate hLAP1 – cell lysate, small-molecule microarray, COS7 lysate, 635/667 nm fluorescence, primary screen (AID 1116); details: 635 nm fluorescence, higher = more signal
[20] = target: Alpha-bungarotoxin (Bungarus multicinctus) (UniProt P60615); experiment: compounds binding labelled alpha-BTX control protein – biochemical, small-molecule microarray, Alexa647 label, 635/667 nm fluorescence, artefact control for SMM control protein annotation, profiling panel (AID 1117); details: alpha-BTX-A647 binding fluorescence, higher = more signal
Chain of Alpha-bungarotoxin (Bungarus multicinctus) (P60615 whole entry, looked up): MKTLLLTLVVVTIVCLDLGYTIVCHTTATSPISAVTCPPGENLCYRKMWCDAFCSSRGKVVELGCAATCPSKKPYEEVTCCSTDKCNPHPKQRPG

Chain of Epidermal growth factor receptor (Homo sapiens) (P00533 whole entry, looked up): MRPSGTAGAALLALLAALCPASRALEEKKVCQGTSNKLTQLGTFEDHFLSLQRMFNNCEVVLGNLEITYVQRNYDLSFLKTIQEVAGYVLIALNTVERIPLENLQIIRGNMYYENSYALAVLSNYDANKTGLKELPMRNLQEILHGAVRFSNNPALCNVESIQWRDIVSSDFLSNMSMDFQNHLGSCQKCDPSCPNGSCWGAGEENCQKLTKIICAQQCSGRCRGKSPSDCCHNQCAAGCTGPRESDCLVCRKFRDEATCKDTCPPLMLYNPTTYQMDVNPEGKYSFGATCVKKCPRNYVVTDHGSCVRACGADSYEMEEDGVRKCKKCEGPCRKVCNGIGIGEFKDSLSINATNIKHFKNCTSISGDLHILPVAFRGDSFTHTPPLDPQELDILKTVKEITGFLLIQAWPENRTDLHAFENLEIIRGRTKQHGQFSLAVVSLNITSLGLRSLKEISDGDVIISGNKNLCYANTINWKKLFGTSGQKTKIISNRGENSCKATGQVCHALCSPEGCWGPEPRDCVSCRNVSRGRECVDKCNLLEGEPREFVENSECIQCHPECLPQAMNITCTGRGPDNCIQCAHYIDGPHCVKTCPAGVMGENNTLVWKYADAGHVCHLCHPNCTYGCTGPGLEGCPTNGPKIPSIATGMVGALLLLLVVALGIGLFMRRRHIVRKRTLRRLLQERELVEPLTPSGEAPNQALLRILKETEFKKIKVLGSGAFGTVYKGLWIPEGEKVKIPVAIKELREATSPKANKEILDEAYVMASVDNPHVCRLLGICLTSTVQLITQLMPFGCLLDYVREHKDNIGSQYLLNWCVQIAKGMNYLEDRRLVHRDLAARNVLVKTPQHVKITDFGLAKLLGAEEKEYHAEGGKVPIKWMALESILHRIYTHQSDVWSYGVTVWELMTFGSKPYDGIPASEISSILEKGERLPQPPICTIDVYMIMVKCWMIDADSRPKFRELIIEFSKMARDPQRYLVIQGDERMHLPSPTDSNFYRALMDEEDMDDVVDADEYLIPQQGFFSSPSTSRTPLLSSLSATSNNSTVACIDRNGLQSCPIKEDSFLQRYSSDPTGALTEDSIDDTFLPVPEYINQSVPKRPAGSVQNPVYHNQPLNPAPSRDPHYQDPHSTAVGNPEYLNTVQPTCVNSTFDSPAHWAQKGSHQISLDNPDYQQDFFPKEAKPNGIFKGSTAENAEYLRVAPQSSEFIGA
Chain of Torsin-1A-interacting protein 1 (Homo sapiens) (Q5JTV8 whole entry, looked up): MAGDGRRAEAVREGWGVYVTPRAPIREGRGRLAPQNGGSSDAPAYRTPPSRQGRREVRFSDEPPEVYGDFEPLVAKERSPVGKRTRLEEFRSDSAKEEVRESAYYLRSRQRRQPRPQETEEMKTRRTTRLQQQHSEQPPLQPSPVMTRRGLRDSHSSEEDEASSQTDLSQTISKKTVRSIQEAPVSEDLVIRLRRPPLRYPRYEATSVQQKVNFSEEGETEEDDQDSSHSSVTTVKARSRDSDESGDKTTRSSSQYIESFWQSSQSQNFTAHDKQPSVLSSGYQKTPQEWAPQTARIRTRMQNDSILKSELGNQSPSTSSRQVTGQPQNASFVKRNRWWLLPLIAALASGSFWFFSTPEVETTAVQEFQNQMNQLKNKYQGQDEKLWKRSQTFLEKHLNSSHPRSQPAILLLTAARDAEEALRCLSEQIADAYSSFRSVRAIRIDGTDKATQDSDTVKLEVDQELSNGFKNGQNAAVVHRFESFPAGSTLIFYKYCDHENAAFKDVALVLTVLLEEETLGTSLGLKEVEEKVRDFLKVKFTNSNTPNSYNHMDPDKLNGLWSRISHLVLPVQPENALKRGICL
Chain of Follistatin-related protein 3 (Homo sapiens) (O95633 whole entry, looked up): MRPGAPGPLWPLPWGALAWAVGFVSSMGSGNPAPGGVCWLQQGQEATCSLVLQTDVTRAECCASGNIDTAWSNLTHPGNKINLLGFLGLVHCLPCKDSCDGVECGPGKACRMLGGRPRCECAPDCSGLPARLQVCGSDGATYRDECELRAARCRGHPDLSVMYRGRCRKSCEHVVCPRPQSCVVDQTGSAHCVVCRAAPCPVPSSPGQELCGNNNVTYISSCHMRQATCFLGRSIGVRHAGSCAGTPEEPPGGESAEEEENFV
Chain of Left-right determination factor 2 (Homo sapiens) (O00292 whole entry, looked up): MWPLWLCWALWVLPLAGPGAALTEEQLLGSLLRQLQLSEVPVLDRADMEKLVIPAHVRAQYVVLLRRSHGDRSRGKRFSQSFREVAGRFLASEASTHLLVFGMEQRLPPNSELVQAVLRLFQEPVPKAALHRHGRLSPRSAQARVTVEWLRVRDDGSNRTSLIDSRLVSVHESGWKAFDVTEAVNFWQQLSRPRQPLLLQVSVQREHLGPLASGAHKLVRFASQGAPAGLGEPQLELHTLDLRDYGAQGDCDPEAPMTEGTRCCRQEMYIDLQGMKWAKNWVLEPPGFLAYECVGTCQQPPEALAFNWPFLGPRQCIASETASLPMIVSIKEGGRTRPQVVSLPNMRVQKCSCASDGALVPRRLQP
Chain of Dickkopf-related protein 1 (Homo sapiens) (O94907 whole entry, looked up): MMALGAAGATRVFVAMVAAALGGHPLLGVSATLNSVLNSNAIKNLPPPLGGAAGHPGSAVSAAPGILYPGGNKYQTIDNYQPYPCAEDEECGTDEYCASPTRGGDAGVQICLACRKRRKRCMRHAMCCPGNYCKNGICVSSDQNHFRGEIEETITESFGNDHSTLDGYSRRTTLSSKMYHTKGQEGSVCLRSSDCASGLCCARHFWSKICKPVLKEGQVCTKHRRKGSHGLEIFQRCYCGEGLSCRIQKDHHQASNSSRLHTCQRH
Chain of Fibroblast growth factor 10 (Homo sapiens) (O15520 whole entry, looked up): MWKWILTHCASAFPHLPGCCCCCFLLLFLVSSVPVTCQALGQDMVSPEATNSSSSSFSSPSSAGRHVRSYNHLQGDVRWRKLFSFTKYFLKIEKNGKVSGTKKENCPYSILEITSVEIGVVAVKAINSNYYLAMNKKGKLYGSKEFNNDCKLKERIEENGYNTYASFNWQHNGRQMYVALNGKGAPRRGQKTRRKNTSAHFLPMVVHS

| Compound | composite z-score [1] | composite z-score [2] | composite z-score [3] | z-score [4] | composite z-score [5] | composite z-score [6] | composite z-score [7] | composite z-score [8] | composite z-score [9] | composite z-score [10] | composite z-score [11] | z-score [12] | composite z-score [13] | composite z-score [14] | composite z-score [15] | composite z-score [16] | composite z-score [17] | composite z-score [18] | composite z-score [19] | composite z-score [20] |
| --- | --- | --- | --- | --- | --- | --- | --- | --- | --- | --- | --- | --- | --- | --- | --- | --- | --- | --- | --- | --- |
| CCc1cc2c(nc1CC)CCN(CCC(C)=NO[C@H](C)c1cn([C@@H]3COC[C@H]3O)nn1)C2 | 0.346 | -0.156 | -0.334 | 0.212 (inactive) | 0.189 | 0.229 | 0.545 | 0.433 | 0.611 | 0.468 | -0.236 | -0.53 | 0.368 | -0.433 | -0.931 | -0.0479 | 0.0723 | -0.172 | 0.651 | 0.173 |
| CC(C)(C)N1C(=O)[C@H]2[C@H]3[C@H](O)[C@H](O)CC(=NOCc4ccccc4)[C@H]3CC[C@H]2C1=O | 0.0828 | 0.989 | 1.36 | 0.453 (inactive) | 0.0277 | -0.399 | -0.376 | -0.663 | -0.551 | 0.251 | -0.397 | 0.561 | -0.0786 | 0.157 | -0.272 | -0.0125 | -0.154 | 0.299 | 0.185 | 1.28 |
| COC(=O)[C@H](C)NC(=O)CCC1CC(OC(=O)NCCc2ccc(F)cc2)CC2(CCCC(COC(=O)NCc3cccc(C(F)(F)F)c3)O2)O1 (stereo not given in full) | 0.185 | -0.528 | -0.623 | 0.249 (inactive) | 0.951 | 0.359 | 0.873 | 1.31 | 1.41 | 0.0622 | 0.518 | -0.377 | 0.749 | -0.0669 | -0.23 | -0.146 | -0.59 | -0.302 | 0.322 | -0.131 |
| CC(C)=CCCC(C)=CCON=C1C[C@@H](O)[C@@H](O)[C@@H]2[C@@H]3C(=O)N(C(C)(C)C)C(=O)[C@@H]3CC[C@@H]12 | 0.263 | 0.0156 | -0.046 | -0.0767 (inactive) | 0.313 | 0.426 | 0.619 | 0.51 | 0.18 | 0.231 | 0.0739 | -0.0781 | 0.542 | -0.195 | -0.608 | -0.0203 | -0.0626 | -0.116 | 0.1 | 0.372 |
| O=c1n(-c2ccccc2)c(=O)n2n1CC[C@@H]1C(=NOCc3ccccc3)[C@H]3O[C@H]3[C@@H](O)[C@@H]12 | -0.494 | -0.31 | -0.393 | 0.491 (inactive) | 0.334 | -0.864 | -0.0683 | -0.136 | 0.0228 | 0.168 | 0.0398 | -2.05 | 0.582 | -0.608 | -0.879 | -0.164 | -0.0035 | -0.113 | 0.0741 | 1.55 |
| Cc1ccc(S(=O)(=O)OC[C@H]2CN3[C@H](c4ccc(Br)cc4)[C@@H](C)CC[C@H]3C(=O)O2)cc1 | 0.579 | -0.285 | -0.207 | -0.649 (inactive) | 0.725 | -0.204 | -0.0807 | -0.0668 | 0.459 | 0.355 | 0.226 | -1.02 | 0.119 | 0.946 | -0.265 | -0.0462 | 0.0141 | -0.12 | 0.0859 | 0.934 |
| O=c1n(Cc2cc3c(cc2Cl)OCO3)c(=O)n2n1CC[C@@H]1C(=NOC[C@@H](O)COCc3ccco3)[C@H]3O[C@H]3[C@@H](O)[C@@H]12 | 0.461 | -0.0876 | -0.454 | 0.115 (inactive) | 0.246 | 0.532 | 0.349 | 0.596 | 0.538 | 0.217 | 0.77 | -0.76 | 0.436 | -0.25 | -0.535 | -0.0556 | -0.0709 | -0.0544 | 0.469 | 0.423 |
| CO[C@H]1COC(=O)[C@@H]2CCCN2C(=O)CC=C[C@@H](C)[C@H](OC)COC(=O)[C@@H](OCc2ccccc2)C=C[C@@H]1C | 0.695 | -0.665 | -1.24 | -1.63 (inactive) | 0.163 | 0.484 | 0.547 | 0.907 | 1.75 | 1.58 | -0.556 | -0.389 | 1.04 | -0.584 | -1.15 | -0.0882 | -0.2 | -0.408 | 0.0642 | -0.178 |
| CCOC(=O)[C@H](Cc1ccccc1)NC(=O)CCC1CC(OC(=O)NCCc2ccc(F)cc2)CC2(CCCC(COC(=O)NCCc3ccc(Cl)cc3)O2)O1 (stereo not given in full) | 0.54 | -0.0724 | -0.379 | -0.0219 (inactive) | 0.319 | 0.691 | 0.401 | 0.422 | 0.555 | 0.018 | 1.33 | -0.226 | 0.546 | 1.28 | 0.198 | -0.158 | -0.0977 | 0.232 | 0.949 | 0.49 |
| O=C1C=C[C@@H](O)[C@@H]2[C@@H]3C(=O)N(C[C@@H]4CCCO4)C(=O)[C@@H]3CC[C@@H]12 | 0.27 | -0.0602 | -0.454 | 0.186 (inactive) | 0.513 | 0.496 | 0.645 | 0.591 | 1.17 | 0.451 | 0.0168 | -0.848 | 0.449 | -0.202 | -0.78 | -0.124 | 0.111 | -0.176 | 0.206 | 0.33 |
| CCO[C@H](c1cc(OC)cc([N+](=O)[O-])c1OC)[C@H](C)C=CCC(=O)OC | 0.54 | -0.295 | -0.776 | 0.402 (inactive) | 0.0681 | 0.117 | 0.147 | 0.385 | 0.505 | 0.0666 | -0.679 | 0.265 | 0.46 | -0.432 | -1.36 | -0.248 | -0.214 | -0.0278 | 0.11 | -0.0356 |
